Test results reported in PubChem BioAssay AID602481 (Broad Institute, 2012).
Values joined by “and” are separate entries in the source; they are usually repeats but may differ in a detail not shown here. Equal values may be shown once. In all, about 360,000 compounds went through this assay and about 340 (0.094%) were called active. Cut-off read from the data, not from the text of the source: active = inhibition above about 40%; inconclusive = no clear call, values can overlap the other calls; inactive = below that. The entries come from a sample that favours actives as a whole. Some compounds were tested as several samples or in several runs, with calls that do not always agree.

system: 7,8-diaminopelargonic acid synthase BioA (Mycobacterium tuberculosis); experiment: M. tuberculosis BioA enzyme inhibitors, primary screen, biochemical, plate reader, single point, HTS (AID 602481); conditions: purified M. tuberculosis BioA enzyme, at 9.99 µM, stronger effect = higher value

Structure (SMILES) | inhibition
Cc1ccc(S(=O)(=O)Nc2cccc3c2O[C@@H](CN(C)S(=O)(=O)c2cccs2)[C@@H](C)CN([C@@H](C)CO)C3=O)cc1 | 1.64% (inactive)
CO[C@H]1CN(C)C(=O)c2ccc(NS(C)(=O)=O)cc2OC[C@@H](C)N(Cc2ccccc2)C[C@@H]1C | -2.35% (inactive)
Cc1noc(C)c1S(=O)(=O)N(C)C[C@@H]1Oc2c(NS(=O)(=O)c3cn(C)cn3)cccc2C(=O)N([C@@H](C)CO)C[C@H]1C | -0.608% (inactive)
CCN1[C@@H]2c3ccc(C4=CCCC4)c(=O)n3C[C@@H]2[C@@H](CO)[C@@H]1C(=O)NCc1ccccn1 | -3.69% (inactive)
O=C(C1CCCC1)N1[C@H](CO)[C@@H]2c3ccccc3N(S(=O)(=O)c3ccccc3)C[C@@H]21 | 6.11% (inactive)
CCN1CCN(c2nc3c(c(=O)[nH]2)CCC3)CC1 | -4.22% (inactive)
O=C(CSc1n[nH]c(-c2cccnc2)n1)Nc1ccc(Cl)cc1 | 16.3% (inactive)
C[C@H]1CN([C@@H](C)CO)C(=O)CCCn2nncc2CO[C@H]1CN(C)Cc1cccc(C(=O)O)c1 | -5.89% (inactive)
Cc1ccc(S(=O)(=O)N[C@H]2C=C[C@@H](CC(=O)NCCc3ccncc3)O[C@@H]2CO)cc1 | 2.21% (inactive)
C[C@@H]1CN([C@H](C)CO)C(=O)Cc2cc(NC(=O)CCCCCC(=O)Nc3ccccc3N)ccc2O[C@H]1CN(C)S(=O)(=O)c1ccc(F)cc1 | 0.122% (inactive)
CO[C@H]1CN(C)C(=O)c2ccc(NC(=O)c3cccc(Oc4ccccc4)c3)cc2OC[C@@H](C)NC[C@H]1C | 2.28% (inactive)
CNC(=O)C[C@H]1CC[C@H]2[C@@H](COc3ccc(NS(=O)(=O)c4ccc(F)cc4)cc3C(=O)N2C)O1 | 6.78% (inactive)
C[C@H](CO)N1C[C@H](C)[C@@H](CN(C)Cc2ccccc2)Oc2ccc(NC(=O)CCCN(C)C)cc2C1=O | -2.64% (inactive)
CO[C@@H](CN(C)S(=O)(=O)c1ccccc1)[C@@H](C)CN(Cc1ccccc1Cl)[C@H](C)CO | -0.143% (inactive)
Cc1noc(C)c1S(=O)(=O)Nc1ccc2c(c1)C(=O)N([C@H](C)CO)C[C@H](C)[C@H](CN(C)C(=O)NC1CCCCC1)OCCCC[C@H](C)O2 | -0.981% (inactive)
C[C@@H]1CN([C@@H](C)CO)C(=O)c2cc(NC(=O)CCCN(C)C)ccc2O[C@@H](C)CCCCO[C@H]1CN(C)C(=O)Nc1cccc2ccccc12 | -0.656% (inactive)
Cc1c(OC(C)C(=O)NCC2CCC(C(=O)O)CC2)ccc2c1oc(=O)c1ccccc12 (stereo not drawn) | 43.7% (active)
O=C(CSc1ncn[nH]1)Nc1ccnc2ccccc12 | 1.08% (inactive)
CC(C)(C)S(=O)N1Cc2cc(C(=O)O)nc(-c3cccc(-c4cc5ccccc5o4)c3)c2[C@@H]1CCO (stereo partly drawn) | -0.446% (inactive)
C[C@H](CO)N1C[C@H](C)[C@H](CN(C)CC2CCCC2)Oc2ncc(-c3ccc(F)cc3)cc2C1=O | -5.25% (inactive)
CN(C)CC(=O)N1CCCCN2[C@@H](CO)[C@H](c3ccc(-c4cccnc4)cc3)[C@@H]2C1 | 0.035% (inactive)

Structure (SMILES) | inhibition
Cc1c(OC(C)C(=O)N[C@@H](Cc2ccccc2)C(=O)O)ccc2c3c(c(=O)oc12)CCCC3 (stereo partly drawn) | 0.433% (inactive)
CCCc1cn(CC[C@@H]2CC[C@@H](NC(=O)CCN3CCCCC3)[C@H](CO)O2)nn1 | -2.51% (inactive)
CC1(C)CC(=O)C=C(c2ccc(Cl)c(C(F)(F)F)c2)C1 | -0.352% (inactive)
C[C@]12CCC(=O)C=C1C=CC1C2CC[C@@]2(C)C1CC[C@@]21CCC(=O)O1 (stereo partly drawn) | 19.6% (inactive)
O=C(CC1CC1)N1[C@@H]2CN(S(=O)(=O)c3ccc(F)cc3)c3ccccc3[C@@H]2[C@@H]1CO | 3.83% (inactive)
CN1C(=O)c2cc(NC(=O)Nc3ccccc3F)ccc2OC[C@H]2O[C@@H](CC(=O)Nc3cccc(Cl)c3)CC[C@@H]21 | 4.99% (inactive)
C[C@@H](O)C#Cc1ccc2c(c1)O[C@@H](CN(C)Cc1cccnc1)[C@@H](C)CN([C@@H](C)CO)S2(=O)=O | 5.8% (inactive)
COc1ccc2c3c(c(=O)oc2c1OCC(=O)C(C)(C)C)CCCC3 | 0.336% (inactive)
CCCN(C)C[C@@H]1OCc2cnnn2CCCC(=O)N([C@H](C)CO)C[C@@H]1C | -0.996% (inactive)
CCC(CO)Oc1cc(NC(=O)c2cccc(F)c2)c2ncn(C(C)C)c2c1 (stereo not drawn) | 20.8% (inactive) and 67.8% (active)
C[C@H]1CN([C@@H](C)CO)S(=O)(=O)c2ccc(C#Cc3ccccc3)cc2O[C@H]1CN(C)S(=O)(=O)c1cn(C)cn1 | 0.612% (inactive)
C[C@H]1CCCCO[C@H](CN(C)C(=O)CCC(F)(F)F)[C@@H](C)CN([C@@H](C)CO)C(=O)c2cc(NC(=O)Cc3ccccc3)ccc2O1 | 1.33% (inactive)
Cc1ccccc1S(=O)(=O)N1[C@H](C#N)[C@H](c2ccccc2)[C@@H]1CO | -0.99% (inactive)
O=C(NCC1CC1)[C@@H]1[C@@H](CO)[C@@H]2Cn3c(ccc(-c4ccccc4)c3=O)[C@H]1N2Cc1nccs1 | 0.617% (inactive)
CS(=O)(=O)N1[C@H](C(=O)NCc2ccncc2)[C@@H](CO)[C@@H]2Cn3c(ccc(C4=CCCCC4)c3=O)[C@@H]21 | 49% (active)
CC(C)NC(=O)Nc1ccc2c(c1)C(=O)N([C@H](C)CO)C[C@H](C)[C@@H](CN(C)S(C)(=O)=O)OCCCC[C@@H](C)O2 | -1.93% (inactive)
CN1[C@@H]2CN(C(=O)C3CCCCC3)c3ccccc3[C@@H]2[C@@H]1CO | 5.87% (inactive)
COc1ccc(S(=O)(=O)N(C)C[C@H]2OCCCC[C@H](C)Oc3ccc(NS(=O)(=O)c4c(C)noc4C)cc3C(=O)N([C@@H](C)CO)C[C@@H]2C)cc1 | -0.18% (inactive)
C[C@H](CO)N1C[C@H](C)[C@@H](CN(C)C(=O)Cc2cccnc2)Oc2ncc(-c3ccncc3)cc2C1=O | 5.57% (inactive)
COc1cc(OC)cc(-c2nc3nc(C)c(CCC(=O)NCc4ccco4)c(C)n3n2)c1 | -1.9% (inactive)
COCC#Cc1cnc2c(c1)C(=O)N([C@H](C)CO)C[C@H](C)[C@H](CN(C)Cc1ccc(-c3ccccc3)cc1)O2 | -2.84% (inactive)

Structure (SMILES) | inhibition
CNC(=O)C[C@H]1CC[C@@H]2[C@H](COc3ccc(NC(=O)Nc4cccc(F)c4)cc3C(=O)N2C)O1 | 32% (inactive)
Cc1ccccc1S(=O)(=O)N1[C@H](CO)[C@@H](c2ccc(-c3ccccc3)cc2)[C@@H]1C#N | -1.28% (inactive)
CO[C@H]1CN(C)C(=O)c2ccc(NS(=O)(=O)c3cn(C)cn3)cc2OC[C@H](C)N(C)C[C@H]1C | -1.67% (inactive)
C[C@@H]1CN([C@@H](C)CO)C(=O)Cc2cc(NC(=O)CCCCCC(=O)Nc3ccccc3N)ccc2O[C@H]1CN(C)Cc1ccc(Cl)c(Cl)c1 | -3.74% (inactive)
C[C@H]1CN([C@@H](C)CO)C(=O)c2cc(C3=CCCC3)cnc2O[C@@H]1CN(C)Cc1cccnc1 | 4.42% (inactive)
Cc1ccc(S(=O)(=O)Nc2ccc3c(c2)CC(=O)N([C@@H](C)CO)C[C@H](C)[C@H](CN(C)Cc2ccc(C(=O)Nc4ccccc4N)cc2)O3)cc1 | -1.91% (inactive)
Cc1nc2c(-c3ccc(F)cc3)c(C)nn2c(C)c1CCC(=O)NCc1ccco1 | -0.947% (inactive)
C=CCn1c(SCC(=O)NCCCO)nc2sc3c(c2c1=O)CCC3 | 2.06% (inactive)
COCC(=O)N1[C@H](CO)[C@@H](c2ccccc2)[C@H]1CN(C)C(=O)c1ccncc1 | -4.1% (inactive)
Cc1ccc(Cc2c(C)nc3nc(SCC(=O)NCCN4CCOCC4)nn3c2C)cc1 | 53.9% (active)
C[C@H](CO)N1C[C@H](C)[C@H](CN(C)S(=O)(=O)c2ccc(C#N)cc2)Oc2ncc(-c3cccc(F)c3)cc2C1=O | 4.36% (inactive)
CN(C)C(=O)C[C@H]1C[C@H]2c3cc(NC(=O)Nc4ccc(C(F)(F)F)cc4)ccc3O[C@H]2[C@@H](CO)O1 | -0.072% (inactive)
CC(C)C#Cc1cnc2c(c1)C(=O)N([C@@H](C)CO)C[C@@H](C)[C@@H](CN(C)C(=O)CN1CCOCC1)O2 | -1.21% (inactive)
CCCOc1cccc(C(=O)Nc2nnn(CCC)n2)c1 | -3.8% (inactive)
C[C@@H]1CN([C@@H](C)CO)C(=O)c2c(c3ccccc3n2C)-c2ccccc2CO[C@H]1CN(C)Cc1cccc(C(=O)O)c1 | -1.04% (inactive)
CC(C)NC(=O)N(C)C[C@H]1Oc2c(NS(=O)(=O)c3ccc(Cl)cc3)cccc2C(=O)N([C@@H](C)CO)C[C@H]1C | -1.39% (inactive)
CC(=O)c1ccc(N2Cc3ccccc3C2)cc1 | 10.6% (inactive)
C[C@H](CO)N1C[C@H](C)[C@H](CN(C)C(=O)Nc2ccc(F)cc2)OCCCC[C@H](C)Oc2ccc(NC(=O)CCC(F)(F)F)cc2C1=O | -0.385% (inactive)
CC(=NNC(=O)c1ccncc1)c1ccc(Cl)c(Cl)c1 | -0.685% (inactive)
CN(C)CC(=O)Nc1ccc2c(c1)[C@H]1C[C@@H](CC(=O)NCc3ccc(Cl)cc3)O[C@@H](CO)[C@H]1O2 | 0.123% (inactive)
CCNC(=O)C[C@@H]1CC[C@H](NC(=O)C2CCC2)[C@@H](CO)O1 | 0.933% (inactive)
